Here are results for 15 molecules from PubChem BioAssay (EPA / NIEHS).

SMILES strings stand for the structures. The source made the active and inactive calls. The calls were made as follows: active = hit-call score of the fitted dose curve at least 0.9, where 1 is the maximum; inactive = score below 0.9. *1 amine or outer side, *2 acyl side, *3 side chain or, on linkers, in order; H or OH if unused. Where a SMILES comes first, the peptide text is derived from it. Bridges are numbered along the chain shown (N, C = ends). Roman numbers before positions name the chains, in order. [ ]: non-standard residue; d: D form. Actinocin(9to1) = Cc1c2oc3c(C)ccc(C(=O)[*:1])c3nc-2c(C(=O)[*:2])c(N)c1=O; NMeV = CN[C@H](C(=O)O)C(C)C; Sar = CNCC(=O)O

The experiment has as its system SRY-box transcription factor 17 (SOX17) Protein Expression, Deisenroth Lab, SOX17 (gene 64321). The experiment is described as follows: CCTE_Deisenroth_DEVTOX-GLR_legacy_Sox17: (Legacy) CCTE's DevTox GLR-Endo Assay Evaluation of SRY-box transcription factor 17 (SOX17) Protein Expression, Deisenroth Lab (AID 2284341). The conditions noted are these: actives raise or lower the signal. As for the experimental part:
CCTE_Deisenroth_DEVTOX-GLR_legacy assay is a cell-based, multiplex-readout assay that uses RUES2-GLR, a human pluripotent cell line, with measurements taken at 48 hours after chemical dosing in a 384-well microplateCCTE_Deisenroth_DEVTOX-GLR_legacy_Sox17 is one of 4 assay components calculated from the CCTE_Deisenroth_DEVTOX-GLR_legacy assay and it measures an increase in the percentage of cells in an endoderm state. It is designed to make measurements of inducible reporter a form of fluorescent protein induction as detected with optical fluorescence microscopy. Percentage Sox17+ cells are determined by calculating the number of Sox17+ cells divided by cell count. A cell is Sox17+ if the cell Sox17 mean intensity is 5x BMAD above the pluripotent control median cell Sox17 mean. The assay endpoints were analyzed with bidirectional fitting relative to 0.2% DMSO control in the CCTE_Deisenroth_DEVTOX-GLR_Endo assay.Data from the assay component CCTE_Deisenroth_DEVTOX-GLR_legacy_Sox17 was analyzed into 1 assay endpoint. This assay endpoint, CCTE_Deisenroth_DEVTOX-GLR_legacy_Sox17, was analyzed with bidirectional fitting relative to DMSO as the negative control and baseline activity. Using a type of inducible reporter, gain or loss-of-signal activity can be used to understand changes in gene expression. Furthermore, this assay endpoint can be referred to as a primary readout, because this assay has produced multiple assay endpoints where this one serves as a measure of endoderm differentiation. To generalize the intended target to other relatable targets, this assay endpoint is annotated to the transcription factor intended target family, where the subfamily is SRY-related HMG-box.
All assay protocols are aligned to the DevTox GLR-Endo assay workflow. Cells are seeded into 384-well microplates for 24 hours prior to initiating differentiation in defined media for a total duration of 48 hours. A total of two chemical exposures are administered in 24-hour intervals during the 48-hour differentiation period. At the assay termination point, cells are fixed and stained with a fluorescent dye demarcating the nucleus. High-content imaging is used to acquire brightfield and fluorescent channel images across 5 fields per well. Cell identification and mean biomarker fluorescence intensities are calculated with image analysis software to determine the total cell counts for viability assessment and the biomarker expression frequency for each lineage-dependent assay. A typical experimental design tests a 10-point concentration series (1 nM - 200 uM) for 28 compounds in single technical replicate. Assay plate controls include non-differentiated pluripotent cells (baseline control), lineage-specific differentiated cells (differentiation control), and DMSO solvent exposed differentiated cells (solvent control). Experiments typically comprise a minimum of four experimental replicates (n=4).
Broadly, the AC50 is the concentration giving half of the maximal activity seen. On to `Nc1cccc2c1CN(C1CCC(=O)NC1=O)C2=O` (stereo not given), for which the AC50 is 0.328 µM (active).

Regarding `CNC(=O)c1cc(Oc2ccc(NC(=O)Nc3ccc(Cl)c(C(F)(F)F)c3)cc2)ccn1`, the AC50 is 0.609 µM (active).

`Cc1nc(Nc2ncc(C(=O)Nc3c(C)cccc3Cl)s2)cc(N2CCN(CCO)CC2)n1`: the AC50 was 0.811 µM (active).

`Cc1c2oc3c(C)ccc(C(=O)N[C@@H]4C(=O)N[C@H](C(C)C)C(=O)N5CCC[C@H]5C(=O)N(C)CC(=O)N(C)[C@@H](C(C)C)C(=O)O[C@@H]4C)c3nc-2c(C(=O)N[C@@H]2C(=O)N[C@H](C(C)C)C(=O)N3CCC[C@H]3C(=O)N(C)CC(=O)N(C)[C@@H](C(C)C)C(=O)O[C@@H]2C)c(N)c1=O` (I: T[dV]P[Sar][NMeV] / II: T[dV]P[Sar][NMeV]; ester I:1-I:C, II:1-II:C; linker I:N-II:N via Actinocin(9to1)): the AC50 was 0.000544 µM (active).

For `O=c1[nH]c(=O)n([C@H]2C[C@H](O)[C@@H](CO)O2)cc1Br`, the AC50 was 0.857 µM (active).

Turning to `COc1cc2c(Nc3ccc(Br)cc3F)ncnc2cc1OCC1CCN(C)CC1`, the AC50 was 4.92 µM (active).

Regarding `CN1CCN2c3ccccc3Cc3ccccc3C2C1` (stereo not given), the AC50 is 34.3 µM (active).

On to `Cc1nc2sccn2c(=O)c1CCN1CCC(=C(c2ccc(F)cc2)c2ccc(F)cc2)CC1`, for which the AC50 is 11 µM (active).

Turning to `O=C(c1ccc(F)cc1)C1CCN(CCn2c(=O)[nH]c3ccccc3c2=O)CC1`, the AC50 was 39.9 µM (active).

With `CCN(CC)CCNC(=O)c1c(C)[nH]c(/C=C2\C(=O)Nc3ccc(F)cc32)c1C`, the AC50 is 0.623 µM (active).

As to `CCCCCN=C(N)N/N=C/c1c[nH]c2ccc(OC)cc12`, the AC50 is 5.47 µM (active).

As for `COc1cc2ncnc(Nc3ccc(F)c(Cl)c3)c2cc1OCCCN1CCOCC1`, the AC50 is 5.74 µM (active).

In the case of `O=C1Cc2cc(CCN3CCN(c4nsc5ccccc45)CC3)c(Cl)cc2N1`, the AC50 is 3.91 µM (active).

`CC1=C(/C=C/C(C)=C/C=C/C(C)=C\C(=O)O)C(C)(C)CCC1`: the AC50 was 0.159 µM (active).

In the case of `Cc1ccc(NC(=O)c2ccc(CN3CCN(C)CC3)cc2)cc1Nc1nccc(-c2cccnc2)n1`, the AC50 is 16.5 µM (active).
